Source: PubChem BioAssay (NCATS)
Inconclusive results are not listed. Active and inactive are the calls of the source. Calls follow the shape of the dose curve; as a rule, active = well fitted curve in the direction sought with a large enough effect; inconclusive = small, poorly fitted or top-dose-only effect, or another doubt; inactive = no such curve, though single readings can be large; an effect the other way counts as inactive or inconclusive.

Columns and labels:
[1] = target: Glutathione peroxidase 1 (Homo sapiens) (UniProt P07203); assay: Primary qHTS Assay for Inhibitors of Recombinant Selenoprotein Glutathione Peroxidase 1 (GPX1) (AID 1845191); settings: recombinant GPX1, GR-coupled NADPH fluorescence, 15 min; series mostly up to 48.8 µM; also: nearly all actives have a fitted effect of over 65% in size
Procedure, shortened: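 10 nM GPX1 + cpd, 30 min RT; start w/ 1 mM GSH, 0.5 mM cumene hydroperoxide, 0.5 mM NADPH, 100 nM GR, 0.01% BSA; buffer 50 mM Tris-HCl pH 7.5, 2 mM EDTA, 150 mM NaCl; Fl 340/450, 0 & 15 min.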

[2] = target: Phospholipid hydroperoxide glutathione peroxidase GPX4 (Homo sapiens) (UniProt P36969); assay: Primary qHTS Assay for Inhibitors of Recombinant Selenoprotein Glutathione Peroxidase 4 (GPX4) (AID 1845192); settings: recombinant GPX4, GR-coupled NADPH fluorescence, 15 min; series mostly up to 50 µM; also: nearly all actives have a fitted effect of over 65% in size; also: potency is read from the fitted curve at half-maximal effect
Procedure, shortened: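 NADPH consumption, followed by fluorescence at 340/450 nm between 0 and 15 min, reports GPX4 activity via coupled glutathione reductase (100 nM). Enzyme 200 nM was pre-exposed to compound 30 min; 0.5 mM cumene hydroperoxide and 1 mM GSH served as substrates.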

[3] = target: Luciferin 4-monooxygenase (Photinus pyralis) (UniProt P08659); assay: Primary firefly luciferase (FLuc) qHTS assay for identification of artifact compounds. (AID 1845220); settings: purified firefly luciferase, luminescence, 5 min; series mostly up to 54.1 µM; also: nearly all actives have a fitted effect of over 60% in size
Procedure, shortened: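 FLuc 10 nM; luciferin 10 uM; ATP 10 uM; Tris-acetate pH 7.6, Mg-acetate 10 mM; 15 min RT preincubation; 5 min reaction; luminescence.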

[4] = Primary fluorescence-based thiol-reactive (MSTI) qHTS assay for identification of artifact compounds. (AID 1845221); settings: MSTI thiol-reactivity probe, 1 h; series mostly up to 53.8 µM; also: nearly all actives have a fitted effect of over 65% in size; also: potency is read from the fitted curve at half-maximal effect
Procedure, shortened: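 Thiol-reactive compounds detected by quenching of 4 uM MSTI fluorescence (525/598 nm) after 1 h room-temperature dark incubation in PBS pH 7.4, 2% DMSO. qHTS titration; percent inhibition Hill-fitted against Acetyl-MSTI/MSTI controls.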

[5] = test system: Nanoluciferase (engineered Oplophorus gracilirostris luciferase); assay: Primary Nanoluciferase (NLuc) qHTS assay for identification of artifact compounds. (AID 1845222); settings: NLuc-conditioned medium, Nano-Glo luminescence, 5 min; series mostly up to 54.1 µM;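 also: NLuc secreted into diluted conditioned medium of S16 cells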
Procedure, shortened: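 NLuc from S16 cell medium (1:55) plus test compounds, 15 min, room temperature. Luminescence after Nano-Glo (1:100) addition, 5 min.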

[6] = Quantitative High-Throughput drug screen in 47 multiple myeloma cell lines against the NCATS MIPE library collection: FR4_PLB cell viability assay (AID 1918924; also: nearly all actives have a fitted effect of over 35% in size; also: potency is read from the fitted curve at half-maximal effect); settings: FR4_PLB myeloma cells viability, CellTiter-Glo ATP, 48 h; series mostly up to 45.8 µM
Procedure, shortened: (§1)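 Primary qHTS used for cherry-picking: cells at 500/well, library compounds for 48 h (37C, 5% CO2), luminescent ATP assay.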

[7] = Quantitative High-Throughput drug screen in 47 multiple myeloma cell lines against the NCATS MIPE library collection: Delta47_JCRB cell viability assay (AID 1918925; also: nearly all actives have a fitted effect of over 45% in size; also: potency is read from the fitted curve at half-maximal effect); settings: Delta47 myeloma viability, CellTiter-Glo ATP, 48 h; series mostly up to 45.8 µM
Procedure, shortened: (§2)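 qHTS of the MIPE 4.0 collection: 500 myeloma cells/well, 48 h drug exposure at 37C in 5% CO2, then CellTiter-Glo for 5 min at room temperature before luminescence reading.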

[8] = Quantitative High-Throughput drug screen in 47 multiple myeloma cell lines against the NCATS MIPE library collection: EJM_DSMZ cell viability assay (AID 1918926; also: nearly all actives have a fitted effect of over 30% in size; also: potency is read from the fitted curve at half-maximal effect); settings: EJM myeloma cell viability, CellTiter-Glo ATP, 48 h; series mostly up to 45.8 µM
Procedure, shortened: as §2

[9] = Quantitative High-Throughput drug screen in 47 multiple myeloma cell lines against the NCATS MIPE library collection: ARP1_JJKsccF8 cell viability assay (AID 1918928; also: potency is read from the fitted curve at half-maximal effect; nearly all actives have a fitted effect of over 40% in size); settings: ARP1 myeloma cells viability, CellTiter-Glo ATP, 48 h; series mostly up to 45.8 µM
Procedure, shortened: (§3)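 Luminescence from CellTiter-Glo, taken after 5 min at room temperature, reports cellular ATP as viability. Cells (500 per well) had been treated 48 h at 37 °C with MIPE 4.0 compounds, scaled between DMSO and medium-only controls.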

[10] = Quantitative High-Throughput drug screen in 47 multiple myeloma cell lines against the NCATS MIPE library collection: Karpas620_DSMZ cell viability assay (AID 1918959); settings: Karpas620 myeloma viability, CellTiter-Glo ATP luminescence, 48 h; series mostly up to 45.8 µM; also: nearly all actives have a fitted effect of over 30% in size; also: potency is read from the fitted curve at half-maximal effect
Procedure, shortened: as §1

[11] = Quantitative High-Throughput drug screen in 47 multiple myeloma cell lines against the NCATS MIPE library collection: KHM11_PLB cell viability assay (AID 1918962); settings: KHM11 myeloma cell viability, CellTiter-Glo ATP luminescence, 48 h; series mostly up to 45.8 µM; also: nearly all actives have a fitted effect of over 35% in size; also: potency is read from the fitted curve at half-maximal effect
Procedure, shortened: as §1

[12] = Quantitative High-Throughput drug screen in 47 multiple myeloma cell lines against the NCATS MIPE library collection: JIM3_ECACC cell viability assay (AID 1918963; also: nearly all actives have a fitted effect of over 35% in size; also: potency is read from the fitted curve at half-maximal effect); settings: JIM3 myeloma viability, CellTiter-Glo ATP, 48 h; series mostly up to 45.8 µM
Procedure, shortened: as §1

[13] = Quantitative High-Throughput drug screen in 47 multiple myeloma cell lines against the NCATS MIPE library collection: ARD_JJKsccE7 cell viability assay (AID 1918929; also: potency is read from the fitted curve at half-maximal effect); settings: ARD myeloma cell line viability, CellTiter-Glo, 48 h; series mostly up to 45.8 µM
Procedure, shortened: as §2

[14] = Quantitative High-Throughput drug screen in 47 multiple myeloma cell lines against the NCATS MIPE library collection: KMM1_JCRB cell viability assay (AID 1918960); settings: KMM1 myeloma viability, CellTiter-Glo ATP luminescence, 48 h; series mostly up to 45.8 µM; also: nearly all actives have a fitted effect of over 30% in size; also: potency is read from the fitted curve at half-maximal effect
Procedure, shortened: as §3

[15] = Quantitative High-Throughput drug screen in 47 multiple myeloma cell lines against the NCATS MIPE library collection: Karpas417_ECACC cell viability assay (AID 1918961); settings: Karpas417 myeloma viability, CellTiter-Glo ATP luminescence, 48 h; viability (% of DMSO): at 45.8 µM (top of the series); also: potency is read from the fitted curve at half-maximal effect
Procedure, shortened: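 We plated 500 myeloma cells per well, pinned in MIPE 4.0 compounds, and incubated for 48 hours at 37C. ATP was then quantified with CellTiter-Glo, with DMSO and media-only wells defining 100% and 0%.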

[16] = Quantitative High-Throughput drug screen in 47 multiple myeloma cell lines against the NCATS MIPE library collection: JIM1_ECACC cell viability assay (AID 1918964; also: potency is read from the fitted curve at half-maximal effect); settings: JIM1 myeloma viability, CellTiter-Glo ATP luminescence, 48 h; series mostly up to 45.8 µM
Procedure, shortened: as §2

[17] = Quantitative High-Throughput drug screen in 47 multiple myeloma cell lines against the NCATS MIPE library collection: AMO1_DSMZ cell viability assay (AID 1918927; also: nearly all actives have a fitted effect of over 30% in size; also: potency is read from the fitted curve at half-maximal effect); settings: AMO1 myeloma cells viability, CellTiter-Glo ATP luminescence, 48 h; series mostly up to 45.8 µM
Procedure, shortened: as §2

Measured: Potency

Phospholipid hydroperoxide glutathione peroxidase GPX4 (Homo sapiens), sequence (P36969 whole entry, looked up): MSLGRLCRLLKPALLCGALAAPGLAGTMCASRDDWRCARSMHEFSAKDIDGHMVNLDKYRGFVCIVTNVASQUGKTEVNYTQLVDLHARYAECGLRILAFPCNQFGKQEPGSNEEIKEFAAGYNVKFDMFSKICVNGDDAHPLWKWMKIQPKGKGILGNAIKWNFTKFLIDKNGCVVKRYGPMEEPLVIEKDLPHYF
Glutathione peroxidase 1 (Homo sapiens), sequence (P07203 whole entry, looked up): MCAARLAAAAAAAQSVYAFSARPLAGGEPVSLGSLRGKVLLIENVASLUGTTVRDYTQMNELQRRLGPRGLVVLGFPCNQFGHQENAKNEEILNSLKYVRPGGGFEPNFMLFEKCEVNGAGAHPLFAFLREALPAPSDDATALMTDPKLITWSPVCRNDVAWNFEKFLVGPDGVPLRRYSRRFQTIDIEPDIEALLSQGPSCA

c1cncc(CN2CCC(n3ncc4c(N5CCOCC5)nc(-c5ccc6[nH]ccc6c5)nc43)CC2)c1
active: [6] 4.69 µM | [7] 0.743 µM | [8] 5.9 µM | [9] 3.32 µM | [11] 1.66 µM | [12] 5.26 µM
inactive: [1] | [2] | [3] | [4] | [5] | [10]

c1cc(N[C@@H]2CCNC2)nc(-c2cnc3ccc(-c4cn[nH]c4)cn23)c1
inactive: [1] | [3] | [5]
active: [2] 25.5 µM | [6] 11.8 µM | [8] 13.2 µM | [13] 26.4 µM | [10] 10.5 µM | [14] 8.33 µM | [15] 4.69 µM | [11] 3.32 µM | [16] 4.18 µM

Cc1coc2c1C(=O)C(=O)c1c-2ccc2c(C)cccc12
inactive: [1] | [2] | [3] | [5] | [17] | [13] | [14] | [11] | [16]
active: [4] 3.36 µM | [6] 20.9 µM | [8] 16.6 µM | [10] 6.62 µM

Nc1ccn(C2CO[C@H](CO)O2)c(=O)n1 (some centres not stated)
inactive: [1] | [2] | [3] | [4] | [5] | [6] | [8] | [17] | [13] | [10] | [14]
active: [12] 3.32 µM

C=CC(=O)Nc1ccc2ncnc(Nc3ccc(OCc4cccc(F)c4)c(Cl)c3)c2c1
active: [6] 6.62 µM | [7] 0.187 µM | [8] 5.26 µM | [17] 0.0209 µM | [9] 0.296 µM | [13] 0.0418 µM | [10] 0.0418 µM | [14] 0.148 µM | [11] 6.62 µM | [12] 0.743 µM | [16] 0.0418 µM
inactive: [1] | [2] | [3] | [4]

C[N+]1(C)[C@@H]2C[C@@H](OC(=O)C(O)(c3cccs3)c3cccs3)C[C@H]1[C@@H]1O[C@@H]12
inactive: [1] | [2] | [3] | [4] | [5] | [6] | [7] | [8] | [17] | [13] | [10] | [14] | [12]
